This is one part of a sample in which hits are shown more often than they occur.
KDM5B inh: KDM5B demethylase inhibition. Potency, µM (top dose mostly 57.7 µM), usual class: inhibitors. 2.6% of 220,000 active. KDM5B demethylase, FDH-coupled NADH fluorescence (FDH is formaldehyde dehydrogenase); active = well fitted inhibition curve with a large enough effect; note: nearly all actives have a fitted effect of over 70% in size
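qHTS format, multiple compound concentrations. Buffer 50 mM HEPES pH 7.5/0.01% Tween-20; 200 nM KDM5BΔAP final; 10 min compound preincubation; substrate-mix levels 12.5 µM peptide, 25 µM α-KG, 0.25 mM NAD⁺; 30 min RT; ΔRFU.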
Of the large screens only hits and unclear results are named; the others gave an inactive call.

COc1ccccc1N1CCN(C(=O)C[C@@H]2C[C@@H](C(C)C)[C@H](CC#N)C=C2C)CC1	none
CC(C)NC(=O)NC(=O)COC(=O)C1COc2ccccc2O1 (configuration not stated)	none
C/C(=N/Nc1ccc(S(=O)(=O)Nc2ccc(Cl)cc2)cc1[N+](=O)[O-])c1ccco1	none
O=CN1CCN(C(C(=O)O)c2cn(Cc3ccccc3)c3ccc(C(=O)O)cc23)CC1 (configuration not stated)	none
CCCOc1cc(C)c(C(C)C)cc1S(=O)(=O)N1CCCC1	none
CC(=O)c1c(C)n(-c2ccccc2C)c2ccc(O)cc12	none
O=C(CCc1ncc(-c2ccccc2)o1)NC(C1CC1)C1CC1	none
CN(Cc1cccc(C#N)c1)C(=O)C1CCOCC1	none
CCS(=O)(=O)N1C[C@@H](C(=O)N2CCCCCC2)[C@H](c2ccncc2)C1	none
COc1cccc(-c2nc(CSc3ccc4c(c3)OCCCO4)cs2)c1OC	none
CC(C)(C)c1cc(C(=O)NCc2ccc(F)cc2)nn2cccc12	none
c1ccc(Nc2cc3c(cn2)NCCN(Cc2ccc4[nH]ccc4c2)C3)cc1	KDM5B inh 32µM
COCCNc1ncccc1-c1noc([C@@H]2CCCN2Cc2ccco2)n1	KDM5B inh 28µM
CN(c1ccccc1)c1ccc2ncn(C3CC3)c(=O)c2n1	none
CONC(=O)C(NC(=O)C12CC3CC(CC(C3)C1)C2)C(C)C (configuration not stated)	none
COc1cccc(C(=O)N2CC(c3nnc(-c4ccc(C)cc4)o3)C3(CCOCC3)C2)c1C (configuration not stated)	none
CCn1nc(C)c(CNC(=O)Nc2ccc(OC)cc2OC)c1C	none
CC(=O)c1cc(F)c(N2CCN(C(=O)c3cccc(F)c3)CC2)cc1C	none
Cc1nn2c(c1-c1ccccc1C(C)C)N([S+](=O)([O-])c1ccc(C(C)C)cc1)CCC2	none
Cc1ccc(-c2noc([C@@H]3Cc4nc[nH]c4CN3C(=O)COCC(=O)O)n2)cc1	none
COc1ccc(-c2ccc(Cn3ccnc3)cn2)c2ccc(C)nc12	KDM5B inh 25.1µM
O=C(c1cc2c(s1)CCCC2)N1CCc2c(nc3cc(-c4ccccc4)[nH]n3c2=O)C1	none
Cc1cc(OCc2nnc(SCc3ccc(Cl)cc3)n2C)ccc1Cl	none
CCn1nc(C(=O)OCC(=O)Nc2c(Cl)cc(Cl)cc2Cl)c2ccccc2c1=O	none
CCCCNCc1ccco1	none
O=C(Nc1ccc(F)cc1F)C1(CCO)CCN(c2ncccn2)C1 (configuration not stated)	KDM5B inh 25.1µM
CCN(Cc1cccc(F)c1)C(=O)Cn1cnc2c1c(=O)n(C)c(=O)n2C	none
Cc1ncc(C(=O)NCc2ccc3[nH]c(-c4ccccc4F)c(C)c3c2)c(C)n1	KDM5B inh 20µM
COCC(C)NC(=O)c1cc2cc(N(C)S(=O)(=O)c3ccc(C)cc3)ccc2s1 (configuration not stated)	none
COc1ccc(C(=O)N2CCCn3cc(-c4ccccc4F)nc32)cn1	none
CCCCCC1CCC(c2ccc(C#Cc3ccc(OC(F)F)cc3)cc2)CC1 (configuration not stated)	none
Cc1ccccc1NC(=O)c1ccc2c(c1)OCCN(CCC(F)(F)F)C2	none
CCCCNC(=O)C12CC3CC(CC(C3)C1)C2	none
COc1ccccc1-c1nc(C(=O)NCc2cccnc2)n2ccccc12	KDM5B inh 89µM
Cc1ccc(C)c(C(C)NC(=O)c2cccnc2)c1 (configuration not stated)	none
CN(CC(=O)N1CCc2nc3cc(-c4ccccc4)[nH]n3c(=O)c2C1)S(=O)(=O)c1cnc[nH]1	KDM5B inh 28.2µM
CCc1noc(-c2cccn3c(CNC(=O)C4CC4)nnc23)n1	KDM5B inh 25µM
COc1ccccc1C(=O)N1CCCn2nc(C)c(-c3ccccc3OCc3ccccc3)c21	none
Cn1ccc2c(C(=O)NCc3cccnc3)nc(-c3cccc4cc[nH]c34)cc21	KDM5B inh 35.5µM
O=C(c1cc(Cl)ccc1Cl)N1CCC(CN2CCOCC2)CC1	none
O=C(c1ccccc1OCC1CCCNC1)N1CCCCC1 (configuration not stated)	none
O=C(c1ccc(-c2ccccc2)cc1)N1C[C@@H]2C[C@H](C1)c1ccc(NS(=O)(=O)c3cccc(F)c3)c(=O)n1C2	none
O=C(NCCCc1ccccc1)c1ccc(CN2C(=O)NC3(CCOCC3)C2=O)cc1	none
Cc1cccc(C)c1NC(=O)Cn1ccn2nc3c(c2c1=O)CCCCC3	none
O=C(NCc1cccc(F)c1)c1nc(-c2cccc3[nH]ccc23)no1	none
Cc1nn(-c2nc3ccccc3o2)c2c1C(c1cccc(C(F)(F)F)c1)CC(=O)N2 (configuration not stated)	none
c1ccc(Nc2cc3c(cn2)CN(Cc2cnc[nH]2)CCN3)cc1	none
CNC(=O)CCn1ncc2cc(OCc3ccccc3-c3cc(F)cc(OC)c3)ccc21	none
Cc1nc(CC(=O)NCc2ccccn2)cs1	none
O=C(C1CCOCC1)N1CCc2nc(OCC3CC3)ccc2C1	none
Cc1ccc2c(CN(C)Cc3nc4ccccc4c(=O)[nH]3)cc(=O)oc2c1C	none
COc1ccc(-c2noc(CSc3nnc(-c4ccco4)n3C3CCCCC3)n2)c(OC)c1	none
Cc1cc(C(=O)NCc2ccnc(N3CCCC3)c2)on1	none
O=C(NCCN1CCCCCC1)c1ccc(CN2CC(=O)N3CCCCC3C2=O)cc1 (configuration not stated)	none
N#Cc1ccc(NC(=O)CCCc2cccs2)cc1	none
COC(=O)[C@@H]1Cc2c([nH]c3ccccc23)[C@H]2C[C@@H](NCCN(C)C)C[C@@H](c3cccc(Cl)c3)N21	none
CCC(Cn1ccnc1)NC(=O)c1cccc(NCc2ccc(F)cc2)c1 (configuration not stated)	KDM5B inh 20µM
COc1ccc(C(=O)C(C)OC(=O)c2ccc(OCC3CCCO3)cc2)cc1 (configuration not stated)	none
CC(OC(=O)c1cc2ccccc2[nH]1)C(=O)Nc1ccccc1 (configuration not stated)	none
Cc1ccc(CN2CCCC(c3nc(-c4cccnc4)no3)CCNC(=O)CC2)s1 (configuration not stated)	none
COc1ccc(OC)c(NC(=O)c2cc3c(N4CCSCC4)nc(C)cn3n2)c1	none
COc1ccc(C(=O)NCc2nnc3cc(-c4nc(C(C)C)no4)ccn23)cc1F	KDM5B inh 10µM
Cc1nc(C)c(C(=O)N2CCC(Oc3ccc(-c4noc(-c5ccccc5)n4)cc3)C2)s1 (configuration not stated)	none
CCNC(=O)c1cccnc1OC1CCN(C(=O)Cc2ccccc2)C1 (configuration not stated)	none
CC(C)=CCN1CCN(Cc2ccc(C#N)cc2)CC1	none
O=C(NCCOc1ccccc1)c1ccc2c(c1)OCCN(CCC(F)(F)F)C2	none
COCCNC(=O)N[C@@H]1CN(Cc2ccccc2)C[C@H]1CN(C)C	none
Cc1ccc(NC(=O)C2CCC(C(C)(C)C)CC2)cc1 (configuration not stated)	none
CC1=CC(C)C(C2OCC3(CO2)C(C)C=C(C)CC3C)C(C)C1 (configuration not stated)	none
O=CNNC(=S)NCCc1ccccc1	none
Cc1cc(NC(=O)Cn2ccn3nc4c(c3c2=O)CCCC4)no1	KDM5B inh 25µM
CNC(=O)N1CCCCCCNC(=O)[C@@H]2CCCC[C@@H]21	none
Nc1ccc2ncnc(N3CCCCC3)c2c1	KDM5B inh 28µM
Cc1cn2nc(C(=O)Nc3cccc(F)c3C)cc2c(N(C)Cc2ccccc2)n1	KDM5B inh 28µM
O=C(NCc1cccs1)c1nc(-c2ccc(F)cc2)c2ccccn12	KDM5B inh 28µM
CC(=O)c1ccc(N2CCN(C(C(=O)O)c3cn(C)c4ccc(C(=O)O)cc34)CC2)cc1 (configuration not stated)	none

Assay outcomes deposited in PubChem BioAssay by National Center for Advancing Translational Sciences (NCATS).
